Source: PubChem
Sfp PPTase inh: inhibitors of Bacillus subtilis Sfp phosphopantetheinyl transferase; Biochemical Sfp PPTase activity, qHTS; Potency, µM, for inactives: largest response in the series, negative = inhibition, hits mostly inhibitors; 3.5% of 310,000 active; AID 1490;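 further: the enzyme is Sfp with the accession as filed and its product quenches rhodamine fluorescence; 0% = enzyme reaction without inhibitor and -100% = no enzyme wells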
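Step 1, compound plus 15 nM Sfp-PPTase, 15 min, room temperature. Step 2, add rhodamine-CoA (5 uM) and BHQ-2-YbbR (12.5 uM). Step 3, read 525/598 nm fluorescence at 0 and 30 min.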
ALOX12 inh: ALOX12 (human) lipoxygenase inhibition; Potency, µM (highest dose often 108 µM), for inactives: at the highest dose activity change, negative = inhibition, usual class: inhibitors; AID 1671190; 1.1% of 580,000 active; purified 12hLO, xylenol orange hydroperoxide absorbance; further: on the % scale 0 is the no-effect control and ±100 the full control effect
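Purified human 12hLO (150 nM final) in 25 mM Hepes, 0.01% Triton X-100, pH 7.0 was preincubated 15 min at room temperature with compound. Then 40 uM arachidonic acid was added, 30 min. Hydroperoxide was read by Fe-XO absorbance ratio 573/405 nm.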
G9a inh: inhibitors of human histone lysine methyltransferase G9a; Q96KQ7; 8.8% of 350,000 active; Potency, µM (series often up to 102 µM), for inactives: at the highest dose activity, negative = inhibition, usual class: inhibitors; G9a H3K9 monomethylation, AlphaScreen, 2 h; AID 504332; further: on the % scale 0 is the no-effect control and ±100 the full control effect; nearly all actives have a fitted effect of over 75% in size
Target sequence (Q96KQ7 913-1193 limits assumed): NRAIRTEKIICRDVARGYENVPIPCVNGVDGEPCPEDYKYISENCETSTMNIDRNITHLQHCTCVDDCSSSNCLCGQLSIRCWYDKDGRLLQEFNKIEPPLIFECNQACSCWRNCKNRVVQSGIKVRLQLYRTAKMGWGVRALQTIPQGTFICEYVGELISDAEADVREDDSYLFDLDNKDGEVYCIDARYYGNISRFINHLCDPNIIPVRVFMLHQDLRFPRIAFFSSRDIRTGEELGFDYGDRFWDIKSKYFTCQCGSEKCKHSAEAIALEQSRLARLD
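Quantitative HTS format: methyltransferase activity on a biotin-tagged H3K9 peptide is measured by AlphaScreen, using a rabbit anti-monomethyl-H3K9 antibody with streptavidin donor and anti-IgG acceptor beads. Final levels are 20 nM enzyme, 500 nM peptide, 20 uM SAM; 2 h RT.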
GRP78 ERSR act: ER stress response induction in glioma; Potency, µM, inactives show top-dose activation, hits mostly activators; U87-MG GRP78 promoter luciferase reporter, 16 h; 0.02% of 420,000 active; further: series mostly up to about 76 µM; % of control where 0% means no effect; nearly all actives have a fitted effect of over 35% in size
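ERSR induction read as luciferase luminescence (Bright-Glo, 10 min at room temperature) in stably transfected human U87-MG glioma cells exposed to compounds for 16 h, using GRP78 as sensor.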
VDR inh: vitamin D3 receptor (human) inhibition | P11473 | VDR-SRC2-3 peptide fluorescence polarization, 2 h | Potency, µM, for inactives: max response, negative = inhibition, actives largely listed as inhibitors | 0.93% of 400,000 active | AID 504847; further: on the % scale 0 is the no-effect control and ±100 the full control effect
Target sequence (P11473 whole entry, looked up): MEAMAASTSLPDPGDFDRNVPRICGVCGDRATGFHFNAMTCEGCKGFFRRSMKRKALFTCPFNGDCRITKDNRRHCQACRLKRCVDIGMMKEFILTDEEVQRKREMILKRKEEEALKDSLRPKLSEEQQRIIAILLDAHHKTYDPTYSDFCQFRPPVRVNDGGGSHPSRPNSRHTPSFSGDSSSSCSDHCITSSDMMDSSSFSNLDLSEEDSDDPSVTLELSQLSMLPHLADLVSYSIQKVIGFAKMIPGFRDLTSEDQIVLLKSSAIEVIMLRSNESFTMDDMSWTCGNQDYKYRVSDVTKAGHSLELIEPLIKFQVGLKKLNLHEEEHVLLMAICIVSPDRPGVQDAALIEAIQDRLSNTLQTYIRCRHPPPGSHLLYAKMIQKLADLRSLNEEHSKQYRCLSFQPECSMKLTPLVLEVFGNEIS
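Fluorescence polarization assay measuring small-molecule disruption of VDR binding to the coregulator peptide SRC2-3. Compounds were pin-transferred (23 nl) into the reagent mix and incubated 2 h at room temperature before reading.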
* hit, by the source's call; ! = a repeat was not active; [ ] = dose if it differs, or a comment. This is one part of a sample in which hits are shown more often than they occur. The call rests on the fitted dose curve; in most records, active means well fitted curve in the direction sought with a large enough effect; inconclusive means small, poorly fitted or top-dose-only effect, or another doubt; inactive means no such curve, though single readings can be large; an effect the other way counts as inactive or inconclusive. Potency means the concentration at half of the fitted maximal effect.

What do the screens show for `N#Cc1c(-c2ccco2)cc(-c2ccc(F)cc2)nc1N`?
Sfp PPTase inh: 28µM*; ALOX12 inh: 5.6µM*; G9a inh: inconclusive; GRP78 ERSR act: -7%; VDR inh: -12%

How did CC(=O)Nc1ccc(NC(=O)CSc2nnc3ccc(-c4ccc(F)cc4)nn23)cc1 do in these assays?
Sfp PPTase inh: 12%; ALOX12 inh: 6%; G9a inh: -2%; GRP78 ERSR act: -5%; VDR inh: 3%

Results for Cn1c(N=Nc2ccc(N3CCOCC3)cc2)[n+](C)c2ccccc21 ?
Sfp PPTase inh: inconclusive; ALOX12 inh: 62%; G9a inh: 18µM*; GRP78 ERSR act: 16%; VDR inh: inconclusive

What do the screens show for `CCN(CC)c1ccc(NC(=O)c2c(C)noc2C)cc1`?
Sfp PPTase inh: -4%; ALOX12 inh: 433%; G9a inh: 28µM*; GRP78 ERSR act: inconclusive; VDR inh: 33%

How did CCN(C(=O)c1sc2nc3n(c(=O)c2c1C)CCCCC3)c1ccc(OC)cc1 do in these assays?
ALOX12 inh: -24%; G9a inh: 5.6µM*; GRP78 ERSR act: -1%; VDR inh: 6%

What do the screens show for `C/C(=N\NC(=O)Cc1cccs1)c1cccc2ccccc12`?
ALOX12 inh: -22%

Results for CC1(C)c2ssc(=S)c2-c2ccccc2N1C(=O)c1ccco1 ?
Sfp PPTase inh: -11%; ALOX12 inh: 0%; G9a inh: 8.9µM*; GRP78 ERSR act: -8%; VDR inh: inconclusive

What do the screens show for `O=C(O)C1CCCCC1C(=O)Nc1cccc2ccccc12` (stereo not drawn)?
Sfp PPTase inh: 2%; ALOX12 inh: -4%; G9a inh: 11µM*; GRP78 ERSR act: -3%; VDR inh: 1%

Results for N#CC1=C(N)N(c2ccc(F)cc2)C2=C(C1c1ccc(O)cc1)S(=O)(=O)CC2 (stereo not drawn) ?
Sfp PPTase inh: -92%; ALOX12 inh: inconclusive; G9a inh: 4µM*; GRP78 ERSR act: 1%; VDR inh: 4%

How did Cc1cc(C)n2[nH]c(=O)c(N=Nc3ccccc3)c2n1 do in these assays?
Sfp PPTase inh: -1%; ALOX12 inh: 242%; G9a inh: 7.9µM*; GRP78 ERSR act: -2%; VDR inh: -3%

Results for COC(=O)c1ccc(C2Nc3c(C)cc(C)cc3C3C=CCC32)cc1 (stereo not drawn) ?
ALOX12 inh: -4%; G9a inh: 4.5µM*; GRP78 ERSR act: -2%; VDR inh: inconclusive

What do the screens show for `CCN1CCCC1CNS(=O)(=O)c1cccc(C(F)(F)F)c1` (stereo not drawn)?
Sfp PPTase inh: 3%; ALOX12 inh: inconclusive; G9a inh: 45µM*; GRP78 ERSR act: -1%; VDR inh: -2%

What do the screens show for `CNc1sc(C(=O)c2ccc(F)cc2)c(N)c1-c1nc2ccccc2s1`?
Sfp PPTase inh: -19%; ALOX12 inh: 0%; G9a inh: 8.9µM*; GRP78 ERSR act: 10%; VDR inh: -15%

What do the screens show for `Cc1nc(C#N)c(N2CCN(C(=O)CN3CCCCC3)CC2)o1`?
ALOX12 inh: 11%

Results for CN(Cc1ccco1)c1ccnc(-c2cccnc2)n1 ?
Sfp PPTase inh: -16%; ALOX12 inh: inconclusive; G9a inh: 8%[0.501 µM]; GRP78 ERSR act: -5%; VDR inh: 45µM*

Results for CC(Oc1ccc(Cl)cc1Cl)C(=O)NC(=S)N1CCc2ccccc21 (stereo not drawn) ?
Sfp PPTase inh: 17%; ALOX12 inh: -23%; G9a inh: 28µM*; GRP78 ERSR act: -3%; VDR inh: -2%

What do the screens show for `Cc1nn(CC(=O)N2CCN(c3ccccc3)CC2)c(C)c1[N+](=O)[O-]`?
Sfp PPTase inh: 1%; ALOX12 inh: -17%; G9a inh: inconclusive; GRP78 ERSR act: -2%; VDR inh: 9%

Results for O=C(CSc1nc(Cl)nc2nc[nH]c12)NCCc1ccc(Cl)cc1Cl ?
ALOX12 inh: 14%

What do the screens show for `CCCCn1c(-n2nc(CC)cc2CC)nc2c1c(=O)n(CC(N)=O)c(=O)n2C`?
ALOX12 inh: 16%

How did CCc1ccc(OCC(=O)NNC(=S)NC(=O)C2CCCCC2)c(Br)c1 do in these assays?
Sfp PPTase inh: 12%; ALOX12 inh: 7.9µM*; G9a inh: inconclusive; GRP78 ERSR act: 13%; VDR inh: 6%

Results for COc1cccc(C2/C(=C(/O)c3ccc4c(c3)CC(C)O4)C(=O)C(=O)N2c2nnc(C)s2)c1 (stereo not drawn) ?
Sfp PPTase inh: 3%; ALOX12 inh: -20%; G9a inh: 40µM*; GRP78 ERSR act: 1%; VDR inh: -14%

How did CCOC(=O)c1ccc(NC(=O)C2=C(c3ccccc3)S(=O)(=O)CCO2)cc1 do in these assays?
ALOX12 inh: 9%

Results for CC(=O)c1cccc(S(=O)(=O)NC2CC2)c1 ?
Sfp PPTase inh: 3%; ALOX12 inh: -12%; G9a inh: 45µM*; GRP78 ERSR act: -3%; VDR inh: -4%

Results for CCN1CCN(c2ccc(S(=O)(=O)N3CCCCC3)cc2NC(=O)/C=C/c2ccc(OC)c(OC)c2)CC1 ?
ALOX12 inh: inconclusive; G9a inh: 22µM*; GRP78 ERSR act: -2%; VDR inh: -10%

What do the screens show for `CCN1CCN(c2ccc(S(=O)(=O)N3CCCCC3)cc2NC(=O)c2cccc(C)c2[N+](=O)[O-])CC1`?
ALOX12 inh: inconclusive; G9a inh: 50µM*; GRP78 ERSR act: -3%; VDR inh: -26%

Results for COc1ccc(C=O)cc1CN1CCCCCC1 ?
ALOX12 inh: 33%

What do the screens show for `C=CC(C)(C)c1c(O)c(CC=C(C)C)c(O)c2c(=O)c3ccc(O)c(O)c3oc12`?
GRP78 ERSR act: -8%; VDR inh: 9%

Results for CCC1CC(/C(C)=N/NC(N)=O)OC1=O (stereo not drawn) ?
Sfp PPTase inh: 20%; ALOX12 inh: -11%; G9a inh: -10%[59 µM]; GRP78 ERSR act: -1%; VDR inh: 6%

Results for Oc1c(Cl)cc(Cl)cc1C=Nc1ccccc1N1CCCC1 ?
Sfp PPTase inh: -6%; G9a inh: 10µM*

Results for CCOC(=O)c1ccoc1COC(=O)c1[nH]c(C)c(C(=O)OC)c1C ?
ALOX12 inh: -20%

What do the screens show for `COC(=O)c1ccc(CSc2nnc(-c3ccccc3)n2C)o1`?
Sfp PPTase inh: 0%; ALOX12 inh: -4%; G9a inh: -48%; GRP78 ERSR act: 0%; VDR inh: -3%

How did Cc1ccc(C2=NN(C(=O)CSc3nnnn3C)C(c3ccco3)C2)cc1 (stereo not drawn) do in these assays?
ALOX12 inh: 169%; G9a inh: 0.89µM*; GRP78 ERSR act: -1%; VDR inh: 19%

How did Cc1ccc(/C=C2\SC(=S)N(C3CCS(=O)(=O)C3)C2=O)o1 (stereo not drawn) do in these assays?
Sfp PPTase inh: 50µM*; ALOX12 inh: inconclusive; GRP78 ERSR act: -8%; VDR inh: -12%

Results for COc1cccc(CNc2ccc3c(c2)nc(C)n3C)c1OC ?
Sfp PPTase inh: 5%; ALOX12 inh: 10%; G9a inh: 35µM*; GRP78 ERSR act: 1%; VDR inh: -7%
